# HEK cytotox = Cytotoxic Profiling in HEK 293 Cell Line of Diverse Libraries Using Quantitative High-Throughput Screening; Potency, µM (top dose mostly 115 µM), for inactives: at the highest dose activity change, negative = cytotoxicity, most hits filed as inhibitors; 6.6% of 94,000 active; HEK 293 viability, ATP luminescence (CellTiter-Glo), 48-72 h; AID 1345083, 2018; also: nearly all actives have a fitted effect of over 60% in size
#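 ATP-coupled CellTiter-Glo luminescence served as viability read-out, recorded 10 min after reagent addition at room temperature. HEK 293 cells, 250 cells/well, had been incubated with pintool-transferred compound for 48 or 72 hr at 37 degree Celsius.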
# Luciferase inh = Firefly luciferase inhibition profiling of diverse chemical library using quantitative high-throughput screening | Luciferin 4-monooxygenase (Photinus pyralis), P08659 | purified P. pyralis luciferase, luminescence, biochemical | Potency, µM (series often up to 115 µM), hits mostly inhibitors | 2.5% of 76,000 active | AID 1347043, 2019; also: nearly all actives have a fitted effect of over 65% in size
# Target sequence (P08659 whole entry, looked up): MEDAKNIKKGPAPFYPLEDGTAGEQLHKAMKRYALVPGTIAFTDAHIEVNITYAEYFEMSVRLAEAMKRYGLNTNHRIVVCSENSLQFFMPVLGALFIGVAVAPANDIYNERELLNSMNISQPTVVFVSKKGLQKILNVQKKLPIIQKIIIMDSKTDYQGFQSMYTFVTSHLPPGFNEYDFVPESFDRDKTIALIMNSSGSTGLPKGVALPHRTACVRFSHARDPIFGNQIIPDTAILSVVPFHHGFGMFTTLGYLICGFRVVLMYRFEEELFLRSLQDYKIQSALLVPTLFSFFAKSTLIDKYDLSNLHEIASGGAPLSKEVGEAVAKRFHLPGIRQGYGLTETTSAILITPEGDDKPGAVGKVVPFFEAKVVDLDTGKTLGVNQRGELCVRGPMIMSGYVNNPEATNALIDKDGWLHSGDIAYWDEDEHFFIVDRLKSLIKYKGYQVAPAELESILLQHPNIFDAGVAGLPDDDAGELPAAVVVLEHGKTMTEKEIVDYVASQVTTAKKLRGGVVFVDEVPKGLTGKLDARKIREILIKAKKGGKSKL
#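 Purified 10nM P. pyralis luciferase with 10uM D-luciferin and 10uM ATP in 50mM Tris acetate pH 7.5, 10mM Mg acetate, 0.01% Tween-20, 0.05% BSA. qHTS titration; luminescence read by CCD imager.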
# hNpr1 antagonist = Natriuretic polypeptide receptor (hNpr1) antagonism - Primary qHTS; HEK293 hNpr1 GloSensor cGMP, ANP-stimulated luminescence; 1.6% of 76,000 active; Atrial natriuretic peptide receptor 1 (Homo sapiens), P16066; Potency, µM (series often up to 46.3 µM), for the others: at the highest dose activity change, negative = inhibition, hits mostly inhibitors; calls by dose curve; also: nearly all actives have a fitted effect of over 60% in size
#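 HEK293 cells stably expressing human Npr1 and cGMP GloSensor pGS-40F, loaded 2 h with 2% GloSensor reagent, given compound 30 min at room temperature. Luminescence read before and 20 min after 0.1 nM hNppA.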
# GPT2 inhibitor = Primary qHTS assay for inhibitors of Glutamate pyruvate transaminase 2 (GPT2) | Alanine aminotransferase 2 (Homo sapiens), Q8TD30 | Recombinant GPT2, coupled pyruvate oxidase/HRP Amplex Red fluorescence | Potency, µM (top dose mostly 57.7 µM), inactives show at the top dose activity change, negative = inhibition, hits mostly inhibitors | 0.25% of 100,000 active | AID 1671188, 2021; also: nearly all actives have a fitted effect of over 60% in size
#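 Inhibition is scored from Amplex Red fluorescence generated when pyruvate oxidase and HRP act on pyruvate released by GPT2. Reactions contain 10ng/uL enzyme, 250uM a-KG and 2mM L-alanine and run 30 min at room temperature.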
# 3T3 cytotox = Cytotoxic Profiling in NIH 3T3 Cell Line of Diverse Libraries Using Quantitative High-Throughput Screening; 4.3% of 94,000 active; NIH 3T3 viability, CellTiter-Glo ATP luminescence, 48-72 h; Potency, µM (series often up to 96.7 µM), for inactives: top-dose activity change, negative = cytotoxicity, most hits filed as inhibitors; also: nearly all actives have a fitted effect of over 55% in size
#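 First NIH 3T3 cells are plated at 400 cells/well; next compound is pinned in; then plates incubate 48 or 72 hr at 37 °C; finally CellTiter-Glo is added and luminescence read after 10 min.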
# * hit, by the source's call; i = inactive; ? = inconclusive; nt = no result shown; [ ] = remark or other dose. In the library only some 10% were active in any assay of this set; here they are far more common. Unless noted, calls follow the shape of the dose curve; as a rule, active = well fitted curve in the direction sought with a large enough effect; inconclusive = small, poorly fitted or top-dose-only effect, or another doubt; inactive = no such curve, though single readings can be large; an effect the other way counts as inactive or inconclusive. % is scaled to controls: 0 for no effect and ±100 for the full control effect; potency is read from the fitted curve at half-maximal effect.
SMILES,HEK cytotox,Luciferase inh,hNpr1 antagonist,GPT2 inhibitor,3T3 cytotox
COc1ccc(C(=O)N2CCOCC3(CN(Cc4cccc(Cl)c4)C3)C2)cc1OC,45µM*,i,-2%[70.6 µM],-13%[88.5 µM],?
CC(=O)NC1CCCc2c1[nH]c1ccc(Cl)cc21 (configuration not stated),?,i,-1%,-13%,?
CN1CCN(c2ccc3ncc(Nc4ccc(OC(F)(F)F)cc4)n3n2)CC1,50µM*,i,-20%[70.6 µM],?,35µM*
COCC(=O)N1CC(N2C(=O)c3c(c(C)nn3-c3ccccc3)C2C(C)C)C1 (configuration not stated),-7%,nt,nt,nt,-26%
COc1ncccc1-c1cnc2[nH]cc(CC(=O)NCc3ccco3)c2c1,?,i,?,1%[88.5 µM],?
COCCOC1CCOC2(CCN(C(=O)c3ccco3)CC2)C1 (configuration not stated),8%,i,12%,i,-12%
O=C(c1cccc2[nH]ccc12)N1CC(Oc2ccc(-c3nc(-c4ccccc4)no3)cc2)C1,?,16µM*,-27%,i,?
O=C(C1CCCN1C(=O)c1ccccc1F)N1CCC(c2nc3ccncc3[nH]2)CC1 (configuration not stated),i,nt,nt,1%,-5%
Cc1cc(F)ccc1NC(=O)CN1C(=O)NC2(CCC(C(C)(C)C)CC2)C1=O (configuration not stated),?,i,-2%,i,40µM*
COc1ccc(-c2cc(-c3ccc(CO)cc3)cn3cncc23)cc1,79µM*,i,-17%[70.6 µM],1%[88.5 µM],?
O=C(Nc1cnc(-c2ccc(Cl)cc2)nc1)c1ccccc1Cl,?,0.63µM*,?,i,2%
COCCc1noc(C2Cc3ccccc3N2C(=O)CCc2cccc(OC)c2)n1 (configuration not stated),?,nt,nt,4%,?
Cn1cc(-c2cnc3[nH]cc(CC(=O)NCc4ccncc4)c3c2)cn1,-10%[172 µM],i,0%[70.6 µM],1%[88.5 µM],?
Cc1ccc(C(=O)N[C@H]2C[C@@H](c3nc(-c4ccc(C)cc4)no3)N(C)C2)cc1,-1%[172 µM],i,2%[70.6 µM],5%[88.5 µM],-13%[174 µM]
COc1cccc(NC(=O)Cc2c[nH]c3ncc(-c4ccccc4C)cc23)c1,71µM*,i,?,-3%[88.5 µM],?
c1ccc(-c2noc(-c3cncnc3N3CCSCC3)n2)cc1,45µM*,?,-7%,5%,-15%
CN(C(=O)c1ccc2c(c1)NC(C)(CNCc1ccccc1)CO2)c1ccccc1 (configuration not stated),?,i,-9%[70.6 µM],-10%[88.5 µM],?
Cc1ccc(C2Cn3nnc(C(=O)N4CCC(C(=O)NCc5ccccc5)CC4)c3CO2)cc1 (configuration not stated),3%,40µM*,3%,i,-8%
COc1ccccc1-c1cc(N2CCOCC2=O)c2cncn2c1,-43%[172 µM],i,-9%[70.6 µM],?,100µM*
Cc1nnc(-c2cc(-c3cccc(N(C)C)c3)ccn2)n1Cc1ccccc1,89µM*,?,4%[70.6 µM],-12%[88.5 µM],50µM*
CCCNC(=O)Cc1ccc(N(Cc2ccc(F)cc2)C(=O)c2ccco2)cc1,89µM*,i,-1%,i,?
COc1cccc(-c2cc3c(=O)n(CCNC(=O)Cc4ccc(F)cc4)ccn3n2)c1,-10%,7.9µM*,?,i,-10%
CC1(C)[C@H](Cc2cc(CO)on2)C[C@@H]1NC(=O)c1cccnc1,2%[172 µM],i,5%[70.6 µM],i,-1%[174 µM]
COc1ccc(CN2CCN(c3ncnc4c3CCC4)CC2CCO)c(C)c1C (configuration not stated),10µM*,i,-25%,-2%,?
Cc1ccc(Nc2ccnc(N3CCC(NC(=O)c4ccccc4Cl)CC3)n2)cc1,45µM*,nt,nt,0%,40µM*
SMILES,HEK cytotox,Luciferase inh,hNpr1 antagonist,GPT2 inhibitor,3T3 cytotox
O=C(Cc1c[nH]c2ncc(-c3cccnc3)cc12)NC1CCOCC1,-18%[172 µM],i,3%[70.6 µM],i,?
CC1(C(=O)NCc2ccc(F)cc2)COCc2cnc(Nc3ccccc3)nc21 (configuration not stated),79µM*,i,?,5%[88.5 µM],?
CCN1C(=O)CN(C(=O)c2ccncc2)CC12CCOCC2,-1%,nt,nt,i,-19%
COc1ccc(-c2noc(-c3cccn3CC(=O)N3CCN(c4ccccc4OC)CC3)n2)cc1F,?,?,-15%,i,?
CN(C)c1cccc(C(=O)NCC2CCN(c3cc(-c4ccc(Cl)cc4)[nH]n3)CC2)c1,?,?,-27%,?,40µM*
COc1ccc(-c2cc3c(ccn3C)c(C(=O)NCCC(N)=O)n2)cc1OC,-11%[172 µM],?,0%[70.6 µM],-8%[88.5 µM],?
COc1ccc2nc(C[C@@H]3C[C@@H](C(C)C)[C@H](CN(Cc4ccccc4F)Cc4ccccc4F)C=C3C)[nH]c2c1,?,i,1%,i,14µM*
CC(=O)c1c(OCCN2CCCCC2)c(OCCC(C)c2ccc(F)cc2)c2oc(C)nc2c1C (configuration not stated),nt,nt,nt,i,nt
Cc1noc2c(N3CCOCC3)cc(-c3ccsc3)nc12,?,i,4%[70.6 µM],-14%[88.5 µM],28µM*
Cc1cc(NC(=O)N2CCCC(Cn3c(C)nc4cccnc43)C2)ccc1Br (configuration not stated),32µM*,i,-22%,i,?
COc1ccccc1C(=O)N1CCCn2nc(C)c(-c3ccccc3Oc3ccccc3)c21,100µM*,i,-3%[70.6 µM],i,?
Cc1ccc(-n2cc(CN3CCN4CCCC4C3)c(-c3cccc(C)c3)n2)cc1 (configuration not stated),28µM*,?,-3%,i,25µM*
COc1cccc(-c2cn3cc(C(=O)N(C)C)nc3s2)c1,?,nt,nt,i,?
O[C@@H]1C[C@@H](c2nc(-c3ccc4c(c3)OCO4)no2)N(Cc2cc3ccccc3o2)C1,?,?,3%[70.6 µM],0%[88.5 µM],-10%[174 µM]
CC(C)(C)c1nnc(NC(=O)NCc2ccncc2)s1,0%,i,3%,-9%,?
